Laboratory results taken from PubChem BioAssay (Tox21).
Values joined by “and” are separate entries in the source; they are usually repeats but may differ in a detail not shown here. Equal entries are not always repeated. Records with an inconclusive call do not appear. Some compounds were tested as several samples or in several runs, with calls that do not always agree. Active and inactive are the calls of the source. Unless noted, calls come from the whole dose curve; as a rule, active = well fitted curve in the direction sought with a large enough effect in the repeat runs; inconclusive = weak or mixed curves; inactive = no such curve, though single readings can be large; an effect the other way counts as inactive or inconclusive.

Legend:
[1] = qHTS assay to identify small molecule agonists of the RXR signaling pathway - cell viability counter screen (AID 1159529); note: nearly all actives have a fitted effect of over 50% in size; note: potency is the fitted concentration of half-maximal effect
Outline: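 RXR-alpha-UAS-bla HEK 293T cells in medium with 2% charcoal-stripped FBS were pre-incubated 5 hr, then compound-treated 16 hr at 37 C. Viability was read by CellTiter-Glo luminescence in the same wells as the beta-lactamase assay, with tetraoctyl ammonium bromide as positive control.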

[2] = qHTS assay to identify small molecule antagonists of the retinoic acid receptor (RAR) signaling pathway (AID 1159552; note: nearly all actives have a fitted effect of over 50% in size)
Outline: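 Retinol signaling pathway inhibitors screened in C3RL4 RARE-luciferase reporter cells seeded overnight at 37 C, then compounds added with 1 uM (final) retinol as pathway substrate. After 6 hr at 37 C, luciferase luminescence read after 30 min at room temperature.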

[3] = qHTS assay to identify small molecule agonists of the retinoic acid receptor (RAR) signaling pathway (AID 1159553)
Outline: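 Quantitative high-throughput format: the Tox21 10K library was tested on C3RL4 RARE-luciferase cells for 6 hr at 37 C and 5% CO2, with luminescence measured after a 30 min room-temperature reagent step.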

[4] = qHTS assay to identify small molecule antagonists of the estrogen related receptor (ERR) signaling pathway from Tox21 library - cell viability counter screen (AID 1224834); note: nearly all actives have a fitted effect of over 30% in size; note: potency is the fitted concentration of half-maximal effect
Outline: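 Compounds in DMSO were pinned onto ERR cells that had been incubated for 6 h, and the plates were held at 37 C for 17.5 h. CellTiter-Fluor reagent was then added and fluorescence was measured after 30 min.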

[5] = qHTS assay to identify small molecule agonists of the constitutive androstane receptor (CAR) signaling pathway - cell viability counter screen (AID 1224836); note: nearly all actives have a fitted effect of over 45% in size; note: potency is the fitted concentration of half-maximal effect
Outline: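 HepG2 cells stably carrying hCAR and a CYP2B6-2.2kb reporter; 15-concentration compounds plus PK11195 (final 0.75 uM), 23 hr at 37 C/5% CO2. Viability read by CellTiter-Fluor fluorescence.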

[6] = qHTS assay to identify small molecule antagonists of the constitutive androstane receptor (CAR) signaling pathway - cell viability counter screen (AID 1224837); note: nearly all actives have a fitted effect of over 45% in size; note: potency is the fitted concentration of half-maximal effect
Outline: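 Cells are seeded, rested 4 hr at 37 C/5% CO2, dosed with compound (15-point series) and 50 nM CITCO, incubated a further 23 hr, and then CellTiter-Fluor reagent is added before fluorescence is read. The line is HepG2 with stable hCAR and CYP2B6-2.2kb.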

[7] = target: Nuclear receptor subfamily 1 group I member 3 (Homo sapiens) (UniProt Q14994); assay: qHTS assay to identify small molecule antagonists of the constitutive androstane receptor (CAR) signaling pathway (AID 1224838);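 note: HepG2 cells stably expressing hCAR with CYP2B6 luciferase reporter stimulated by CITCO; nearly all actives have a fitted effect of over 40% in size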
Outline: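 Luminescence from a CYP2B6-2.2kb promoter reporter in hCAR-expressing HepG2 cells reflects CAR signaling. Cells received compounds at 15 concentrations and 50 nM CITCO (final), then incubated 24 h at 37 C/5% CO2.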

[8] = qHTS assay to identify small molecule antagonists of the estrogen related receptor signaling pathway with the pleiotropic PPARgamma coactivator (PGC) from Tox21 10K library - cell viability counter screen (AID 1224840; active = well fitted cell-killing curve with a large enough effect in the repeat runs, not every such curve was filed as active; note: nearly all actives have a fitted effect of over 40% in size; note: potency is the fitted concentration of half-maximal effect)
Outline: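 Cell viability is measured by CellTiter-Fluor fluorescence in PGC/ERR cells that receive compounds after a 6-hour attachment period and are then incubated 17.5 hours at 37 C.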

[9] = target: Thyrotropin receptor (Homo sapiens) (UniProt P16473); assay: qHTS assay to identify small molecule agonists of the thyroid stimulating hormone receptor (TSHR) signaling pathway (AID 1224843; calls by dose curve; note: nearly all actives have a fitted effect of over 45% in size; note: potency is the fitted concentration of half-maximal effect)
Outline: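 HEK293/TSHR, 800 cells/well; cpd 30 min RT; add cAMP-d2 + anti-cAMP-cryptate, 1 h RT; fluorescence read on plate reader. 15-pt titration, n=3.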

[10] = qHTS assay to identify small molecule antagonists of the retinoid acid receptor (RAR) signaling pathway - cell viability counter screen (AID 1159551); note: nearly all actives have a fitted effect of over 35% in size; note: potency is the fitted concentration of half-maximal effect
Outline: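 ATP-based viability, C3RL4 cells, 6 h at 37 C with 1 uM final retinol co-added after compound; luminescence read 30 min post CellTiter-Glo, RT.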

[11] = target: Luciferin 4-monooxygenase (Photinus pyralis) (UniProt P08659); assay: qHTS assay to identify small molecule inhibitors of firefly luciferase (AID 1224835); note: nearly all actives have a fitted effect of over 25% in size; note: potency is the fitted concentration of half-maximal effect
Outline: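 Biochemical qHTS: compounds run as interplate titrations against purified firefly enzyme, with D-luciferin and ATP each at its KM concentration. Light output recorded by CCD imaging.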

[12] = target: Nuclear receptor subfamily 1 group I member 3 (Homo sapiens) (UniProt Q14994); assay: qHTS assay to identify small molecule agonists of the constitutive androstane receptor (CAR) signaling pathway (AID 1224839); note: nearly all actives have a fitted effect of over 15% in size; note: potency is the fitted concentration of half-maximal effect
Outline: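 HepG2 cells stably co-transfected with hCAR and a CYP2B6-2.2kb luciferase reporter; compounds at 15 concentrations with 0.75 uM PK11195 present. After 24 hr at 37 C, luciferase read by ONE-Glo luminescence.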

[13] = qHTS assay to identify small molecule antagonists of the estrogen related receptor signaling pathway with the pleiotropic PPARgamma coactivator (PGC) from Tox21 10K library (AID 1224841; call rule not given here; note: series mostly up to about 92 µM; actives are mostly falling curves and most rising ones were filed inactive; nearly all actives have a fitted effect of over 50% in size)
Outline: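 Cells stably carrying the PGC/ERR reporter, seeded at 2,000 per well, received pin-transferred compounds 6 h post-plating. Exposure lasted 18 h at 37 C. Signal: One-Glo luminescence.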

[14] = qHTS assay to identify small molecule agonists of the estrogen related receptor signaling pathway with the pleiotropic PPARgamma coactivator (PGC) from Tox21 10K library (AID 1224842); note: nearly all actives have a fitted effect of over 15% in size
Outline: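 PGC/ERR reporter cell line, 2,000 cells per well, incubated 6 h at 37 C before 23 nL compound in DMSO was added. After 18 h at 37 C, One-Glo luminescence read following 30 min at room temperature.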

Measured: Potency

Sequence of Nuclear receptor subfamily 1 group I member 3 (Homo sapiens) (Q14994 whole entry, looked up): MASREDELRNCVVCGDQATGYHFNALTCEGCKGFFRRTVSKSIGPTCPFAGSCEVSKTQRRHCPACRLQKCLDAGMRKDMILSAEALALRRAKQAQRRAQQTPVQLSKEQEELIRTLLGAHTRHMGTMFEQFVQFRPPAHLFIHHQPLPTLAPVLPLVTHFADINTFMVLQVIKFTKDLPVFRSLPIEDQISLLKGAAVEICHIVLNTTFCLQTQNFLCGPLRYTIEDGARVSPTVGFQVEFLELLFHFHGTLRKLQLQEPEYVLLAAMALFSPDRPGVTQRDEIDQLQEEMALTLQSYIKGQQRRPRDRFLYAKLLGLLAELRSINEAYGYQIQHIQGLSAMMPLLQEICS
Sequence of Thyrotropin receptor (Homo sapiens) (P16473 whole entry, looked up): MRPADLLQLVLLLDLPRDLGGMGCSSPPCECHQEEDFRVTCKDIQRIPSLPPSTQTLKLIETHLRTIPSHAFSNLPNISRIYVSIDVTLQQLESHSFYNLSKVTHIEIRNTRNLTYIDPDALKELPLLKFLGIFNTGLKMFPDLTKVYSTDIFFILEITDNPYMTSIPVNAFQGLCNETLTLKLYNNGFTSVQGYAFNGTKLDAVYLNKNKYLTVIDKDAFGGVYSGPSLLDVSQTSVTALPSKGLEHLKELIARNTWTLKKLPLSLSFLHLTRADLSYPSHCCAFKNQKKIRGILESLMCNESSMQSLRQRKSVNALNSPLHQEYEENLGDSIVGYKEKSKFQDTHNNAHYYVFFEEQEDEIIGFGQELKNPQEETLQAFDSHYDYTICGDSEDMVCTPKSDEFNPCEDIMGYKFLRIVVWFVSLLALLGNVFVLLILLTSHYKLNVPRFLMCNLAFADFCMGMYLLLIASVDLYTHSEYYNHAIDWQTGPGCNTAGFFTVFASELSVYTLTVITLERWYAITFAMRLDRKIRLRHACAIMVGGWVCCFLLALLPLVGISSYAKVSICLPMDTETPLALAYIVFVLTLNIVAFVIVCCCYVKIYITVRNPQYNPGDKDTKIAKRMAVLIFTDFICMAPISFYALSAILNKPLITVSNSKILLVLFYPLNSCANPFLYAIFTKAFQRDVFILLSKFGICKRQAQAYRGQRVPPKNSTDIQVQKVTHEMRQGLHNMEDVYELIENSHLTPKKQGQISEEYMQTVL
Sequence of Luciferin 4-monooxygenase (Photinus pyralis) (P08659 whole entry, looked up): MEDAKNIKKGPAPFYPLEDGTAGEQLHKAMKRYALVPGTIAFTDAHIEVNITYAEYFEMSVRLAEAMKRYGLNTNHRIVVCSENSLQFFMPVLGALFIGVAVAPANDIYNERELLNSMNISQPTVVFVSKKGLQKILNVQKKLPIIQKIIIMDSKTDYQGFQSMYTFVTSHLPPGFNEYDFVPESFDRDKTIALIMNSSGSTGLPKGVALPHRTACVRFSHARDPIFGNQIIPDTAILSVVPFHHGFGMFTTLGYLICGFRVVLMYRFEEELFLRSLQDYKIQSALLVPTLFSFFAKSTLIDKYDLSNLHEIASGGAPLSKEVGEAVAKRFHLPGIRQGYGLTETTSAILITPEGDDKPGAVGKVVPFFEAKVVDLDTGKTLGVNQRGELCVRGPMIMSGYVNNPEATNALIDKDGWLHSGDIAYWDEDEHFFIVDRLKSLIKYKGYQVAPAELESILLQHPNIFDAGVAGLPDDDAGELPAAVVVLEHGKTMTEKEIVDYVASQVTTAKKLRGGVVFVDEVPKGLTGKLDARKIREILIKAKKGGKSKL

OC[P+](CO)(CO)CO
not listed: [10] | [11] | [12] | [13] | [14]
inactive: all other assays above

CC(C)OC(=O)Cc1ccccc1
inactive: [1] | [10] | [4] | [11] | [5] | [6] | [8] | [9]

COP(=O)(OC)OC(Br)C(Cl)(Cl)Br (configuration not stated)
inactive: [1] | [10] | [4] | [5] | [6] | [7]

O=C([O-])c1ccccn1.O=C([O-])c1ccccn1.O=C([O-])c1ccccn1.[Cr+3]
inactive: [1] | [10] | [4] | [5] | [6] | [7] | [12] | [8]

O=C(O)C(F)(F)C(F)(F)C(F)(F)C(F)(F)C(F)(F)F
not listed: [10] | [12] | [13] | [14]
inactive: all other assays above

Oc1cccc(Cl)c1
not listed: [2] | [3] | [7] | [8] | [12]
inactive: all other assays above

Nc1cc(Cl)cc(C(=O)O)c1Cl
not listed: [9] | [10]
inactive: all other assays above

CCCC(C)(COC(N)=O)COC(=O)NC(C)C (configuration not stated)
not listed: [2] | [3] | [11] | [12]
inactive: all other assays above

CC1(C)[C@H](C(=O)O[C@H](C#N)c2cccc(Oc3ccccc3)c2)[C@@H]1C=C(Br)Br
not listed: [2] | [3] | [7] | [9] | [12]
inactive: all other assays above

C=C(Cl)Cl
not listed: [2] | [3] | [11]
inactive: all other assays above

Clc1ccccc1
not listed: [10] | [12]
inactive: all other assays above

CCCCCCCCCCCC[N+](C)(C)CCOc1ccccc1
inactive: [7] | [12] | [14]
48.6 µM (active) and inactive: [9]
active: [1] 8.71 µM and 12 µM | [10] 61.1 µM | [4] 61.1 µM and 26.6 µM | [8] 61.1 µM and 29.8 µM

Nc1cccc2ccccc12
not listed: [2] | [3] | [12] | [13] | [14]
inactive: all other assays above

O=C(N/N=C/c1ccc([N+](=O)[O-])o1)c1cc([N+](=O)[O-])cc([N+](=O)[O-])c1O
active: [4] 11.9 µM | [11] 21.9 µM | [5] 11.9 µM | [6] 10.6 µM | [12] 15 µM | [8] 11.9 µM
inactive: [1] | [2] | [7] | [9]

Cc1nc(N(C)C)nc(OC(=O)N(C)C)c1C
inactive: [1] | [2] | [3] | [4] | [5] | [6] | [8] | [9]

CCCCCCCCCCCCCCCl
not listed: [8] | [10] | [13] | [14]
inactive: all other assays above

[Cl-].[Cl-].[Hg+2]
active: [1] 3.08 µM and 3.09 µM | [10] 27.2 µM and 6.11 µM | [4] 6.08 µM and 4.33 µM | [5] 60.8 µM and 7.7 µM | [6] 60.8 µM and 5.45 µM | [8] 15.3 µM and 2.43 µM

CC(C)(C)CC(C)(C)c1ccc(O)cc1
active: [1] 17.4 µM and 23.9 µM | [10] 43.3 µM | [9] 6.86 µM and 13.3 µM
inactive: [11] | [5] | [6]

COC(=O)C1(O)c2ccccc2-c2ccccc21
inactive: [1] | [10] | [4] | [11] | [5] | [6] | [8] | [9]

O=C(CCl)CCl
inactive: [1] | [10] | [4] | [11] | [5] | [6] | [8] | [9]

CON(C)C(=O)Nc1ccc(Cl)cc1
inactive: [1] | [10] | [4] | [11] | [5] | [6] | [9]

O=CC=O
not listed: [10] | [13] | [14]
inactive: all other assays above

CCC(C)(C)O
not listed: [2] | [3] | [12] | [13] | [14]
inactive: all other assays above

CC(O)CN1CCN(CC(=O)[O-])CCN(CC(=O)[O-])CCN(CC(=O)[O-])CC1.[Gd+3] (configuration not stated)
inactive: [1] | [10] | [4] | [5] | [6] | [8] | [9]

C=CCN1C[C@H](C)N([C@H](c2ccc(C(=O)N(CC)CC)cc2)c2cccc(OC)c2)C[C@H]1C
not listed: [5] | [6] | [10] | [11] | [13]
inactive: all other assays above

CCCC[P+](CC)(CCCC)CCCC (tested in a mixture with another compound)
inactive: [1] | [10] | [4] | [11] | [5] | [6] | [8] | [9]

C[N+]1(CCF)[C@@H]2CC[C@H]1CC(OC(=O)C(O)(c1ccccc1)c1ccccc1)C2 (some centres not stated)
inactive: [1] | [10] | [4] | [11] | [5] | [6] | [9]

CC(C)[C@@H](C(=O)O[C@@H](C#N)c1cccc(Oc2ccccc2)c1)c1ccc(Cl)cc1
19.6 µM (active) and inactive: [12]
inactive: [1] | [10] | [4] | [5] | [6] | [8]

CC(=O)OC(c1ccccc1)C(Cl)(Cl)Cl (configuration not stated)
inactive: [1] | [10] | [4] | [5] | [6] | [8] | [9]

CCCC[N+](CCCC)(CCCC)CCCC
inactive: [1] | [10] | [4] | [11] | [5] | [6] | [8] | [14]

CCCSP(=S)(OCC)Oc1ccc(SC)cc1 (configuration not stated)
active: [12] 21.7 µM | [9] 19.3 µM
not listed: [3] | [10]
inactive: all other assays above

COc1cc(CC(C)N)c(OC)cc1Br (configuration not stated)
inactive: [1] | [10] | [11] | [5] | [14] | [9]

CN[C@@H](C)[C@H](O)c1ccccc1
not listed: [10] | [13] | [14]
inactive: all other assays above

CCC[N+](CCC)(CCC)CCC
inactive: [1] | [10] | [4] | [11] | [5] | [6] | [7] | [14]

Cc1cnc(C2=NC(C)(C(C)C)C(=O)N2)c(C(=O)O)c1 (configuration not stated)
inactive: [1] | [10] | [4] | [11] | [5] | [6] | [9]

Cc1ccc2c(C)cccc2c1
not listed: [10] | [13] | [14]
inactive: all other assays above
